Compounds with a hit are over-represented: about 9.5% of the library has one in this group of screens.
ALDH1A1 inh = qHTS Assay for Inhibitors of Aldehyde Dehydrogenase 1 (ALDH1A1) | Aldehyde dehydrogenase 1A1 (Homo sapiens), P00352 | Purified ALDH1A1, NADH fluorescence, propionaldehyde substrate | Potency, µM (highest dose often 75.3 µM), hits mostly inhibitors | actives 7.3% (n = 220,000) | AID 1030, 2008; active = well fitted inhibition curve with a large enough effect, not every such curve was filed as active; inconclusive = small, poorly fitted or top-dose-only effect, or another doubt; inactive = no such curve, though single readings can be large or run the other way
Tau fibril ThT = qHTS for Inhibitors of Tau Fibril Formation, Thioflavin T Binding; Microtubule-associated protein tau (Homo sapiens), P10636; recombinant tau K18 P301L, heparin-induced fibrillization, ThT fluorescence; Potency, µM (titrated, usually from 57.4 µM), hits mostly inhibitors; actives 2.1% (n = 270,000); AID 1460, 2008; also: nearly all actives have a fitted effect of over 55% in size
Target sequence (P10636 561-689 P618L limits assumed): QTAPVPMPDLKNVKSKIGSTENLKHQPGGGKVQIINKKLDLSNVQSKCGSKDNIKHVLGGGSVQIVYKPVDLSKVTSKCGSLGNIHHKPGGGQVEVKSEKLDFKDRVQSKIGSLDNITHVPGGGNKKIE
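Heparin-induced (20 uM) aggregation of recombinant human K18 P301L tau, 15 uM unlabeled with 0.24 uM labeled, pH 7 acetate buffer, 6 hr at 37 C with compound. Fibrils quantified by 30 uM ThT fluorescence after 1 hr ambient incubation.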
NPSR antagonist = qHTS Assay for Antagonists of the Neuropeptide S Receptor: cAMP Signal Transduction. Potency, µM (highest dose often 38.3 µM), most hits filed as inhibitors. Q6W5P4. AID 1461, 2008. actives 1% (n = 220,000). CHO-NPSR cells, cAMP TR-FRET, antagonist mode; also: nearly all actives have a fitted effect of over 50% in size
Target sequence (Q6W5P4 whole entry, looked up): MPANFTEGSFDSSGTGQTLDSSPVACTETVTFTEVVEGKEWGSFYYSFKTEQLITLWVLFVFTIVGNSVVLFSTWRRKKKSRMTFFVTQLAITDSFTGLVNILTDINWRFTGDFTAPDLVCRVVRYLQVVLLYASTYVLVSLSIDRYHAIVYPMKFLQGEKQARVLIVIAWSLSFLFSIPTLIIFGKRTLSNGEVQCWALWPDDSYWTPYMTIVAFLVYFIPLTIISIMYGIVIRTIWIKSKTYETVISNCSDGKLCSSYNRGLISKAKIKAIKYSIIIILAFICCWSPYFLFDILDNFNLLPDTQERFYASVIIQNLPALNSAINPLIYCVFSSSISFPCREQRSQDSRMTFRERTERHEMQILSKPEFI
HPGD block = qHTS Assay for Inhibitors of HPGD (15-Hydroxyprostaglandin Dehydrogenase); 15-hydroxyprostaglandin dehydrogenase [NAD(+)] (Homo sapiens), P15428; purified HPGD, NADH fluorescence kinetic, PGE2 substrate; Potency, µM, hits mostly inhibitors; actives 4.3% (n = 150,000); active = well fitted inhibition curve with a large enough effect, not every such curve was filed as active; inconclusive = small, poorly fitted or top-dose-only effect, or another doubt; inactive = no such curve, though single readings can be large or run the other way
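20 nM HPGD preincubated 15 min at room temperature with compound in 50 mM Tris-HCl pH 8, 0.01% Tween 20. Started with 1 mM NAD+ and 30 uM prostaglandin E2; NADH fluorescence (360/450 nm) read 5 times over 30-s intervals, last minus first.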
Tau FP inhib = qHTS for Inhibitors of Tau Fibril Formation, Fluorescence Polarization | actives 0.39% (n = 280,000) | AID 1468, 2008 | Microtubule-associated protein tau (Homo sapiens), P10636 | K18 P301L tau heparin fibrillization, Alexa594 FP, 6 h | Potency, µM (highest dose often 57.7 µM), most hits filed as inhibitors; also: nearly all actives have a fitted effect of over 55% in size
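Heparin (20 uM) drove fibril formation of recombinant tau K18 P301L, 15 uM unlabeled with 0.24 uM Alexa 594 label, for 6 hr at 37 C in 100 mM sodium acetate pH 7. Fluorescence polarization (555/632 nm) read 1 hr after 30 uM ThT.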
Tau fluor counter = Counterscreen qHTS for Inhibitors of Tau Fibril Formation, Fluorescence Polarization; actives 0.93% (n = 280,000); Potency, µM (series often up to 57.7 µM); tau K18 P301L Alexa594 fluorescence, heparin fibrillization; also: nearly all actives have a fitted effect of over 55% in size
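Human tau K18 P301L (15 uM unlabeled, 0.24 uM Alexa 594-labeled) in 100 mM sodium acetate pH 7 with 20 uM heparin, 6 hr at 37 C. ThT 30 uM added, 1 hr ambient; Alexa 594 FP and total fluorescence read at 555/632 nm.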
Numbers stand for hits; . = inactive; ? = inconclusive; / = not tested or not shown; [ ] = remark or other dose. Unless noted, calls follow the shape of the dose curve; as a rule, active = well fitted curve in the direction sought with a large enough effect; inconclusive = small, poorly fitted or top-dose-only effect, or another doubt; inactive = no such curve, though single readings can be large; an effect the other way counts as inactive or inconclusive.

SMILES	ALDH1A1 inh	Tau fibril ThT	NPSR antagonist	HPGD block	Tau FP inhib	Tau fluor counter
CCC(=O)Nc1ccc(/C(C)=N\NS(=O)(=O)c2ccc(C)cc2)cc1	?	.	.	.	.	.
COc1ccc2c(c1)c1c(c(=O)n(-c3cccc(Cl)c3)c(=O)n1C)n2C	/	.	/	/	.	.
Cc1cc(NC(=O)CSc2nnc(NC(=O)C3CC(=O)N(c4ccccc4C)C3)s2)no1 (stereo unspecified)	20µM	.	.	.	.	.
Cc1nn(-c2ccccc2)c(Cl)c1/C=N/Nc1ccc(Cl)c(C(=O)O)c1	.	?	.	?	.	.
Cn1c(=O)[nH]c(=O)c2c1nc(N1CCCCCC1)n2CCSc1nc2ccccc2[nH]1	?	.	.	.	.	.
COc1ccc(N2C(=O)/C(=C/c3cccs3)NC2=S)cc1	3.2µM	22µM	.	3.5µM	?	.
Cc1cc2nc(SCC(=O)Nc3nonc3C)c3c(c2cc1C)CCCC3	.	.	7.94µM	.	.	.
COc1ccc(NC(=O)CCN2C(=O)[C@@H]3[C@H](C2=O)[C@H]2C=C[C@@H]3C2)cc1	/	.	.	/	.	.
CCCCCC(=O)Nc1ccc(N2CCN(C(=O)c3ccccc3)CC2)cc1	.	?	.	.	.	.
C/C(Cl)=C\Cn1c(N2CCCCCC2)nc2c1c(=O)n(C)c(=O)n2C	3.5µM	.	.	.	.	.
O=C1CC(Sc2cccs2)C(=O)N1c1ccccc1 (stereo unspecified)	13µM	?	.	/	.	.
CCNC(=S)Nc1ccc(N2CCCCC2)cc1	25µM	?	.	/	.	.
O=C1CN(C(=O)c2ccc(Br)o2)C(c2ccccc2)c2cc(Cl)ccc2N1 (stereo unspecified)	.	.	.	.	.	.
Fc1ccccc1N1CCN(C(c2cccs2)c2nnnn2CCc2ccccc2)CC1 (stereo unspecified)	?	?	?	.	?	.
CC(C)CCn1c(SCCc2ccccc2)nc2c1c(=O)[nH]c(=O)n2C	6.31µM	.	.	?	.	.
CCc1nc2ccc(C(=O)NCCc3ccc(OC)c(OC)c3)cc2nc1CC	/	?	/	/	.	.
CC1(C)COC2(OC1)C(=O)N(CN1CCOCC1)c1ccccc12	.	.	.	/	.	.
CCOC(=O)c1cc(-c2ccc(N)cc2)sc1N	28.2µM	?	.	.	.	?
N#C/C(=C(/O)c1ccco1)c1nc2ccccc2s1	.	?	.	.	.	.
CC1=CC(=Nc2c(C)n(C)n(-c3ccccc3)c2=O)C=CC1=O	/	3.2µM	.	/	10µM	?
Cc1nnc(SCC(=O)Nc2ccc(S(=O)(=O)N3CCCC3)cc2)n1N	?	.	.	.	.	.
COc1ccc(NC(=O)CSc2ncccc2C(=O)OC(C)C)cc1OC	0.079µM	.	.	.	.	.
Cc1ccc(C)c(NC(=O)CSc2nc3nccnc3c(=O)n2CCc2c[nH]c3ccccc23)c1	/	.	/	/	.	.
CCC(C)Nc1nc(-c2ccc3c(c2)NC(=O)CO3)cs1 (stereo unspecified)	3.5µM	?	?	.	.	?
CCOc1ccc(-c2cc(-c3nc(-c4ccc(OC)c(OC)c4)no3)[nH]n2)cc1	/	?	/	/	.	.
SMILES	ALDH1A1 inh	Tau fibril ThT	NPSR antagonist	HPGD block	Tau FP inhib	Tau fluor counter
CC(=O)N(/N=C1\Sc2ccccc2C1=O)c1ccc(C)cc1C	.	?	.	.	.	.
CCCOC(=O)CCCCCCCCC(O)CN1CCCCC1 (stereo unspecified)	17.8µM	.	.	/	.	.
CCCOC(=O)c1c(N)sc2c1CCC2	28µM	?	.	.	.	.
Cc1ccc(NC(=O)CN2C(=O)N/C(=C/c3ccco3)C2=O)cc1	25µM	?	.	.	?	.
CCc1ccccc1N(CC)C(=O)CCc1nc(-c2ccc(C)cc2)no1	.	.	?	25.1µM	.	.
CN1CCN(C2=C(Cl)C(=O)N(c3ccc(Cl)c(Cl)c3)C2=O)CC1	25µM	14µM	.	.	?	.
Cc1cc(C)c2c(CC(=O)N(Cc3ccccc3)C3CCS(=O)(=O)C3)coc2c1 (stereo unspecified)	/	.	/	/	.	.
COc1ccccc1-c1c(-c2ccc(O)cc2O)n[nH]c1C(F)(F)F	/	.	.[7.67 µM]	/	.	8.91µM[quencher]
COc1ccc(-c2nc(-c3ccccc3)oc2Nc2ccccc2C)cc1	.	.	/	.	.	.
CCOC(=O)c1c(N)sc2c1CCC(CC)C2 (stereo unspecified)	?	?	.	?	.	?
CN1CCC(=NNC(=O)c2cn(-c3ccccc3)nc2-c2ccccc2)CC1	1.26µM	.	.	.	.	.
COc1ccc(-c2cc(-c3ccccc3O)[nH]n2)cc1OC	.	?	.	.	?	?
C/C(=N\NS(=O)(=O)c1ccc(C)c([N+](=O)[O-])c1)c1ccc2c(c1)OCO2	22µM	.	.	/	.	.
Oc1cccc(Nc2nc(O)c(/C=C3\C=Nc4ccccc43)s2)c1	/	3.98µM	?	/	.	11.2µM[quencher]
O=C(O)CC/C(=N\Nc1ccc([N+](=O)[O-])cc1)c1ccccc1	?	7.9µM	.	/	.	?
CCC1OC(=O)C(C)[C@@H](O[C@H]2C[C@@](C)(OC)C(O)C(C)O2)C(C)[C@@H](O[C@@H]2OC(C)CC(N(C)C)C2O)[C@](C)(O)CC(C)/C(=N\OCOCCOC)[C@H](C)C(O)[C@]1(C)O (stereo partly specified)	.	.	/	.	.	.
COc1ccc(OC)c(/C=N/N(C)c2ccccc2)c1	?	12.6µM	.	.	.	11.2µM[quencher]
CCCCn1c(N)c(N(CC)C(=O)CSc2nnnn2-c2cc(C)ccc2C)c(=O)[nH]c1=O	11.2µM	.	.	/	.	.
O=C1/C(=C/c2cccnc2)Oc2cc(OS(=O)(=O)c3ccc(Cl)cc3)ccc21	1.58µM	.	.	.	.	.
NC(=[SH+])N=N/C=C1/C=CC=CN1.O=S(=O)(O)O.[Fe]	?	/	/	.	/	/
COc1ccc(CN2C(=O)C(O)(CC(=O)c3ccc4c(c3)OCO4)c3ccccc32)cc1OC (stereo unspecified)	4.5µM	.	.	.	.	.
c1ccc(Nc2c(-c3c[nH]c4ccccc34)nc3ccccn23)cc1	/	?	/	/	?	12.6µM[quencher]
COc1ccc(Nc2ccc(N3C(=O)CCCC3=O)cc2[N+](=O)[O-])c(OC)c1	.	?	.	.	.	.
O=c1[nH]c(SCc2ccc(Cl)cc2)nc2c1CCC2	.	.	.	4.5µM	.	.
CCOc1ccc(C(=O)CCNC(Cc2cnc[nH]2)C(=O)O)cc1 (stereo unspecified)	1.6µM	.	.	.	.	.
Cc1nn(Cc2ccccc2Cl)c(C)c1NC(=O)CCCn1nc(C)c([N+](=O)[O-])c1C	16µM	.	.	.	.	.
O=C(COC(=O)c1cccc(S(=O)(=O)N2CCc3ccccc3C2)c1)NCc1ccco1	?	.	.	.	.	.
